# Out of some 190,000 compounds screened, about 1,300 (0.68%) were called active. For the sample, actives were picked, then their nearest neighbours and some compounds at random. Values without a mark were called inactive. Rule as the data show it: active = inhibition above about 50%; inactive = the rest.
# Biological target: Mannose-6-phosphate isomerase (Homo sapiens) (UniProt P34949)
# Experiment: MPI inhibition at elevated mannose 6-phosphate – biochemical, fluorescence intensity, high mannose 6-phosphate, primary screen (AID 1220)
# Conditions: recombinant PMI enzyme, coupled fluorescence intensity; at 20 µM; hits give high values
# Mannose-6-phosphate isomerase (Homo sapiens), sequence (P34949 whole entry, looked up): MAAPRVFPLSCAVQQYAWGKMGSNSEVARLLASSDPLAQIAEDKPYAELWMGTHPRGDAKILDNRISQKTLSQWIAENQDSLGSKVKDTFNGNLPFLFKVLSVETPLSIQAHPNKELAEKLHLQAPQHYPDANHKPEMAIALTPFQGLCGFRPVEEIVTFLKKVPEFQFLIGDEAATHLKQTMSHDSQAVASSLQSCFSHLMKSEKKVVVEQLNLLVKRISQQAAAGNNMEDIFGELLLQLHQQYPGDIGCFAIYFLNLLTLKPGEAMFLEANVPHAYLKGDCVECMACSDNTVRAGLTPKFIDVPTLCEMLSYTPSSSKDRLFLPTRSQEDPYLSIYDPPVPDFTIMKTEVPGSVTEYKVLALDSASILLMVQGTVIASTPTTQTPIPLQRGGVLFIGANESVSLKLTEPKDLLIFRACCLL
row,SMILES,inhibition
1,Nc1nc(-c2ccccc2)c(-c2ccccc2)s1,-7.6%
2,CC(=O)N1CCN(CC(=O)Nc2cc(S(=O)(=O)N3CCOCC3)ccc2C)CC1,2%
3,Cc1ccc(-c2ccc(=O)n(CC(=O)NCCCN3CCCCC3C)n2)cc1 (centres undefined),12.3%
4,CC(=O)NCCc1ccc(S(=O)(=O)N2CCOCC2)cc1,-2.7%
5,c1ccn2c(Cc3nnc4ccccn34)nnc2c1,-7.1%
6,CCOCCCn1c(=N)c(C(=O)NCc2ccc3c(c2)OCO3)cc2c(=O)n3ccccc3nc21,-7.7%
7,COc1ccc(NC(=O)Nc2ccc(N3CCOCC3)c3nonc23)c(OC)c1,55.8% (active)
8,CCCCCCCCCCCCCCCC[n+]1cccc2ccccc21,-9.4%
9,COc1ccccc1CNC(=O)COc1ccc([N+](=O)[O-])cc1,2.1%
10,CN1COc2ccc3ccccc3c2C1,67.8% (active)
11,CN(C)S(=O)(=O)c1ccc(NC(=O)N2CCOCC2)cc1,-1.8%
12,O=C(CNc1ccc2ccccc2c1)NNC1=NCCC1,52.9% (active)
13,Oc1c(Cl)cc(Cl)cc1C=Nc1ccc(Br)cc1,17.7%
14,COc1cc(N)c(Cc2nccc3cc(OC)c(OC)cc23)cc1OC,56.4% (active)
15,Cc1cc(C(=O)COc2cccnc2[N+](=O)[O-])c(C)n1Cc1ccco1,59.5% (active)
16,CCCC(=O)NC(c1ccccc1Cl)c1c(O)ccc2ccccc12 (centres undefined),13.4%
17,O=C(COc1cccc(C(F)(F)F)c1)N1CCN(c2ccc(O)cc2)CC1,50.6% (active)

row,SMILES,inhibition
1,COc1cc(C2Nc3ccc4ncccc4c3C3=C2C(=O)CCC3)ccc1O (centres undefined),46.7%
2,COc1ccc(C2CC(c3ccc(OC)cc3)n3nc(N)nc3N2)cc1 (centres undefined),10.5%
3,COc1ccc(S(=O)(=O)N(C)CC(=O)Nc2ccc(C(N)=O)cc2)cc1OC,-13.3%
4,Cc1cc(NC(=O)C23CC4CC(C2)CC(n2cnc([N+](=O)[O-])n2)(C4)C3)no1,11.1%
5,COc1cc(/C=C(\C#N)C(=O)Nc2ccc3ccccc3c2)c([N+](=O)[O-])cc1OC,67% (active)
6,COc1ccccc1NC(C)=O,9.5%
7,CC(C)(C)c1cc(N)n(-c2ccc(C(=O)O)cc2)n1,52.8% (active)
8,COc1ccc(C=O)cc1COc1ccccc1F,8.1%
9,COc1ccccc1N1CCN(C(=S)Nc2ccc3nc(N4CCOCC4)cc(C)c3c2)CC1,62.5% (active)
10,O=C(O)CCN1C(=O)/C(=C\c2ccc(-c3nc4ccccc4s3)o2)SC1=S,7.1%
11,COc1ccc(/C=N/NC(=O)c2cc(C)n(-c3ccccc3)c2C)cc1OC,9.5%
12,COc1ccc(C=C(c2nc3ccccc3s2)c2nc3ccccc3s2)cc1O,31.1%
13,CCOC(=O)C(NC(=O)NC1CCCCC1)(c1ccccc1)C(F)(F)F (centres undefined),-5.1%
14,COc1ccccc1-n1c(=O)c(C#N)c(-c2ccc([N+](=O)[O-])cc2)c2cc(C(=O)c3cc(F)ccc3O)cnc21,14.2%
15,Cc1c(Cc2ccc3c(c2)OCO3)sc(NC(=O)c2ccccc2)c1C(N)=O,2.7%
16,CC(C)CN(Cc1c(O)ccc2c3c(c(=O)oc12)CCC3)CC(C)C,10%
17,CCn1c(SCC(=O)Nc2cc(OC)c(OC)c(OC)c2)nnc1-c1cccs1,0.1%

# From PubChem BioAssay AID1220 (Sanford-Burnham Center for Chemical Genomics, 2008)
